Test [1] addresses T1, Muscle, skeletal receptor tyrosine-protein kinase (Homo sapiens) (UniProt O15146).
T1 sequence (whole entry): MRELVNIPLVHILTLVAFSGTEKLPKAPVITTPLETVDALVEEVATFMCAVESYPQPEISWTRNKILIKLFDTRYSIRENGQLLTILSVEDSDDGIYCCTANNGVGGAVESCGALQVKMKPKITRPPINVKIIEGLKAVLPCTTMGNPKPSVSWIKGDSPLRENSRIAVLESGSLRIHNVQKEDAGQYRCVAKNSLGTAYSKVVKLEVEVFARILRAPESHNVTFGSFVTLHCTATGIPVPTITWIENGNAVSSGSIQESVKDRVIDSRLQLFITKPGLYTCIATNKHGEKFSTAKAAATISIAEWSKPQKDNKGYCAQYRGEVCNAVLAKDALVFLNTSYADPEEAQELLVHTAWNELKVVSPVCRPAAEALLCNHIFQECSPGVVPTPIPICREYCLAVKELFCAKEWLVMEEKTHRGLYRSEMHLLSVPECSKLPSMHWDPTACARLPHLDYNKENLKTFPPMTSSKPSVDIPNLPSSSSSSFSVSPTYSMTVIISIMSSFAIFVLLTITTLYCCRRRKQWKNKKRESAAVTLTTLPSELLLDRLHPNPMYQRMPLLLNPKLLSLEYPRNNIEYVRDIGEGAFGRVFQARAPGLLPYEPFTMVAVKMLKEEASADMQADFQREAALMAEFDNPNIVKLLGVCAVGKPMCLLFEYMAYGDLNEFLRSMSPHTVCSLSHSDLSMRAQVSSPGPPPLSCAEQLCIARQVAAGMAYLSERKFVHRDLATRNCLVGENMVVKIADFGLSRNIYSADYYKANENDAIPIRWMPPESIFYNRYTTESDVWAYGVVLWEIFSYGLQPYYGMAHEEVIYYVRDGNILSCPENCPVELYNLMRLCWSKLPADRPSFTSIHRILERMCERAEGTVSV
The note with it: at 1 µM.

Test [2] concerns the target Platelet-derived growth factor receptor alpha (Homo sapiens) (UniProt P16234). The note with it: at 0.1 µM.
The target is the same in test [3]. The note with it: at 1 µM.
In test [4] the test system is Platelet-derived growth factor receptor alpha (Homo sapiens), P16234 [D842V]. To be noted: at 0.1 µM.
Test [5] shares this test system. The note with it: at 1 µM.
Test [6] deals with Platelet-derived growth factor receptor alpha (Homo sapiens), P16234 [T674I]. The note with it: at 0.1 µM.
The test system is the same in test [7]. To be noted: at 1 µM.
Test [8] deals with Platelet-derived growth factor receptor alpha (Homo sapiens), P16234 [V561D]. The note with it: at 0.1 µM.
Sequence of Platelet-derived growth factor receptor alpha (Homo sapiens), P16234 [V561D] (P16234 whole entry V561D): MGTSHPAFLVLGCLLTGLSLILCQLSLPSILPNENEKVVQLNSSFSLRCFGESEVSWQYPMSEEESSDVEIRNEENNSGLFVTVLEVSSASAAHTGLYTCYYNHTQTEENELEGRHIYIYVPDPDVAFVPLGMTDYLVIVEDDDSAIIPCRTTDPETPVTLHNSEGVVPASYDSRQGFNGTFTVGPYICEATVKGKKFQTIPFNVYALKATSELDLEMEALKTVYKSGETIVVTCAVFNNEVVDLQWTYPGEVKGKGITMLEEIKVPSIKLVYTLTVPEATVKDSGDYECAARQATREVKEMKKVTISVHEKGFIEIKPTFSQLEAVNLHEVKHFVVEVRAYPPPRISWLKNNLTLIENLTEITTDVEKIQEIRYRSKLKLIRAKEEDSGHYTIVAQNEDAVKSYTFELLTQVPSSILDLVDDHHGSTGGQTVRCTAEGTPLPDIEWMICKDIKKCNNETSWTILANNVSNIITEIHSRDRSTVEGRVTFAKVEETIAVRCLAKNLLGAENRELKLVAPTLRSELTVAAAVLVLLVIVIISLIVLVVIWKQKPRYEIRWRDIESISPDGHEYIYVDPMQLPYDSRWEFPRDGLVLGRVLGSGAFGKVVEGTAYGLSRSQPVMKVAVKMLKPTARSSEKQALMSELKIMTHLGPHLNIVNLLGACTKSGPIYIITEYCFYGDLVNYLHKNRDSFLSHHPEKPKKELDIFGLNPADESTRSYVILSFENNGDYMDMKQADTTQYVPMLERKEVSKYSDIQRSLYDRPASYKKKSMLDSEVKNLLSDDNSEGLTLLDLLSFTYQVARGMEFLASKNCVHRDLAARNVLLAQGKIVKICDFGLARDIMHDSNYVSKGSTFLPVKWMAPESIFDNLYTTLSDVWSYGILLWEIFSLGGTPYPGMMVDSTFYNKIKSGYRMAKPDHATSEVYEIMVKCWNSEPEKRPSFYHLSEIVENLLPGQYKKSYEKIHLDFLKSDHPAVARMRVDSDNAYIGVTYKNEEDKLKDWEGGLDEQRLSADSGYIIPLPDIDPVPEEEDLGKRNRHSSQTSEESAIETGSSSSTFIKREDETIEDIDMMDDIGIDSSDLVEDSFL
Test [9] has the same test system. The note with it: at 1 µM.
The target in test [10] is Platelet-derived growth factor receptor beta (Homo sapiens) (UniProt P09619). The note with it: at 0.1 µM.
Sequence of Platelet-derived growth factor receptor beta (Homo sapiens) (P09619 whole entry): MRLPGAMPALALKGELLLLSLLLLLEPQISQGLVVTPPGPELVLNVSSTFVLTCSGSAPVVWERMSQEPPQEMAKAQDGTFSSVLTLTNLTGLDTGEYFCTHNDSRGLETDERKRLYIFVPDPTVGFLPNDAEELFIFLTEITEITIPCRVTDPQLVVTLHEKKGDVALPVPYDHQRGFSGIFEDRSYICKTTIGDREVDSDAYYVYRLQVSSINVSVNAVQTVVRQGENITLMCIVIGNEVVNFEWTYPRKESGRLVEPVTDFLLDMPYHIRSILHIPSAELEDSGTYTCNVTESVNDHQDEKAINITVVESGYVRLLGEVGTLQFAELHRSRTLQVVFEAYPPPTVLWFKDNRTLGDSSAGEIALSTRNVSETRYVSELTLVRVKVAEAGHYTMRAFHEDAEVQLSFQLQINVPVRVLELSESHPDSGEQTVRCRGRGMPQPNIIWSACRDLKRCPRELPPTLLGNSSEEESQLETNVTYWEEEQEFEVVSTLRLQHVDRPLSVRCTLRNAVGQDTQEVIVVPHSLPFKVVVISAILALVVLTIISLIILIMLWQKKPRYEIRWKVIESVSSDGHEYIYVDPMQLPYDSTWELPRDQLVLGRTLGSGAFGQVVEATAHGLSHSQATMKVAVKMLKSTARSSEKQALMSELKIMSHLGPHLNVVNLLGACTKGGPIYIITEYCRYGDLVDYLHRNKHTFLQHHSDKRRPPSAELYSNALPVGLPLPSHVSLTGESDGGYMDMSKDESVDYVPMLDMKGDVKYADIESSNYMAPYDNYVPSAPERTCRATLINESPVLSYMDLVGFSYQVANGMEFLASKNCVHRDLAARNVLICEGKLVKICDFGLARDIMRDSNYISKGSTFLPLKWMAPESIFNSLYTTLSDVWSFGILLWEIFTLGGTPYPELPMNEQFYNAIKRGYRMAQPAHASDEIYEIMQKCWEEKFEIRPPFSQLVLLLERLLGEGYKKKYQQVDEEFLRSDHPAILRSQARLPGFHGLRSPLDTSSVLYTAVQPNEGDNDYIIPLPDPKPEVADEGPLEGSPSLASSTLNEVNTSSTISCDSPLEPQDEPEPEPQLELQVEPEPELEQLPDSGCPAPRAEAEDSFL
Test [11] has the same target. The note with it: at 1 µM.
In test [12] the target is Tyrosine-protein kinase FRK (Homo sapiens) (UniProt P42685). To be noted: at 0.1 µM.
Sequence of Tyrosine-protein kinase FRK (Homo sapiens) (P42685 whole entry): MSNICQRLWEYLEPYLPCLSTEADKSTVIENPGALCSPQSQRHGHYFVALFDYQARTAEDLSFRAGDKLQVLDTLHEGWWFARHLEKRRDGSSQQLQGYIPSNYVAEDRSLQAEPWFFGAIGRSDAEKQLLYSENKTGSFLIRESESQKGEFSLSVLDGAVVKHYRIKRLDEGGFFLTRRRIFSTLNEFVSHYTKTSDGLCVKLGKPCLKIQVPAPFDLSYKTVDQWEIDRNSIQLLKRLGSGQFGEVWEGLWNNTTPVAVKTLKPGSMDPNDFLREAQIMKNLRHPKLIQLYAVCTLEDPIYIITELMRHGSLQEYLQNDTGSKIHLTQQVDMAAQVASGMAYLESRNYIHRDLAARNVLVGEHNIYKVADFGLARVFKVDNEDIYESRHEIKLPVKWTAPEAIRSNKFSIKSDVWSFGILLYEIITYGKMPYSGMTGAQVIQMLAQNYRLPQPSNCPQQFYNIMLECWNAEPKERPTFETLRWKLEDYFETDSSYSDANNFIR
Test [13] shares this target. To be noted: at 1 µM.
Test [14] concerns the target Protein-tyrosine kinase 2-beta (Homo sapiens) (UniProt Q14289). The note with it: at 0.1 µM.
Test [15] has the same target. The note with it: at 1 µM.
For test [16], the target named is Proto-oncogene tyrosine-protein kinase receptor Ret (Homo sapiens) (UniProt P07949). The note with it: at 0.1 µM.
Sequence of Proto-oncogene tyrosine-protein kinase receptor Ret (Homo sapiens) (P07949 whole entry): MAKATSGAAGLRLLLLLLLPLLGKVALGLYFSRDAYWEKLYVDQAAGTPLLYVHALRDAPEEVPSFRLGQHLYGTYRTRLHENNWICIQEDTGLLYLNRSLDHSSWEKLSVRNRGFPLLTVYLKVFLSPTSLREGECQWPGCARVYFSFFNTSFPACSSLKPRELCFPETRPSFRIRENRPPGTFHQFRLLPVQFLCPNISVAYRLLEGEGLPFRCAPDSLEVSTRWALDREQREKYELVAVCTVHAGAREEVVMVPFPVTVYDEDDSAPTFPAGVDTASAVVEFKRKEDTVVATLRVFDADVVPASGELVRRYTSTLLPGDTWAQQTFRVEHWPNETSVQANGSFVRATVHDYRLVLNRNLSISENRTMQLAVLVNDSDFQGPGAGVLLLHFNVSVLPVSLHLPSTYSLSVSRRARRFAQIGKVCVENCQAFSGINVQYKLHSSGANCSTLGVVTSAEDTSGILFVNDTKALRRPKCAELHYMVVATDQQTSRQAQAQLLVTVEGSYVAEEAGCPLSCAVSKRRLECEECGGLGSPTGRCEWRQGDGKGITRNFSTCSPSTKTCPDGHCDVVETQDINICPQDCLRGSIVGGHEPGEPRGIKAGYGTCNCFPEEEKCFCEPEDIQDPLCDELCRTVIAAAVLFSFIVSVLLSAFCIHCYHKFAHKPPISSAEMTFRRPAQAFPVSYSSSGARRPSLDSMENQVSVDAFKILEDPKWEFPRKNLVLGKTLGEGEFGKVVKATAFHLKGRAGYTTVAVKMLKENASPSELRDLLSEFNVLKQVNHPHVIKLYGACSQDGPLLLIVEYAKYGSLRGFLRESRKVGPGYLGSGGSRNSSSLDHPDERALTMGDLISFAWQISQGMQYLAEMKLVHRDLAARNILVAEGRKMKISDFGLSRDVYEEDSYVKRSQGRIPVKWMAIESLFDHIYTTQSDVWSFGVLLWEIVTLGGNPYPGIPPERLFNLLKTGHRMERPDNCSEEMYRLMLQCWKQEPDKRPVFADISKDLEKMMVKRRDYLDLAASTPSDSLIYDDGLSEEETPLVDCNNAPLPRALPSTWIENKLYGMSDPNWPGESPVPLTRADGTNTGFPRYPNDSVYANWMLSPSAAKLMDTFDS
Test [17] shares this target. The note with it: at 1 µM.
In test [18] the test system is Proto-oncogene tyrosine-protein kinase receptor Ret (Homo sapiens), P07949 [V804L]. The note with it: at 0.1 µM.
The test system is the same in test [19]. The note with it: at 1 µM.
Test [20] deals with Proto-oncogene tyrosine-protein kinase receptor Ret (Homo sapiens), P07949 [Y791F]. The note with it: at 0.1 µM.

Drawing on ChEMBL document CHEMBL1961873, “Compounds: GSK PKIS; Assays: Nanosyn kinase panel” (2012), this text covers inhibition for 7 compounds.

As usually defined, the inhibition is the change of the read-out against control, counted positive when it falls.

Sequence of Platelet-derived growth factor receptor alpha (Homo sapiens) (P16234 whole entry): as the sequence (P16234 whole entry V561D) above, with D561V counted along it

In the case of `Cc1cc(-c2ccco2)cc(C)c1/C=C/c1cncc(-c2nn[nH]n2)c1`, the inhibition in test [1] was -4.43%; in test [2] it was 5.56%; in test [3], 9.36%; in [4], 3.41%; in test [5], 3.27%; in test [6], 2.56%. The inhibition is 3.42% in test [7]; 2.25% in test [8]; 7% in test [9]; 0.05% in test [10]; 2.67% in test [11]; -0.44% in [12]. Besides, the inhibition in test [13] was -0.05%; in test [14] it was 1.24%; in [15] it was 0%; in test [16] it was 1.88%; in test [17] it was 3.21%; in test [18], 8.81%. Further, the inhibition was found to be 1.72% in test [19] and 2.21% in test [20].

Regarding `COc1cc(C=NNc2ncnc3c2cnn3Cc2ccccc2)ccc1O`, the inhibition is 17.2% in test [1]; 9.07% in test [2]; 43.3% in test [3]; 6.24% in test [4]; 42.1% in [5]; -1.14% in [6]. Further, the inhibition in [7] came out at 1.46%; in test [8], 6.77%; in test [9], 34.3%; in test [10], 6.26%; in [11], 26.4%; in test [12], 0.54%. Also, the inhibition in [13] was 1.85%; in test [14] it was -6.73%; in [15] it was -1.9%; in [16] it was 7.87%; in test [17], 46.3%; in [18] it was 1.82%. Also, the inhibition in [19] stood at 11.1%; in [20], 7.69%.

For the compound `CCn1c(-c2nonc2N)nc2c(C#CC(C)(C)O)ncc(OCC3CCNCC3)c21`, the inhibition in test [1] turned out to be 3.71%; in test [2], 9.32%; in test [3], 28.6%; in test [4], 4.23%; in test [5], 34.4%; in [6], 7.44%. Moreover, the inhibition in [7] amounted to 29.9%; in [8], 5.4%; in test [9] it was 16.6%; in [10] it was 12.1%; in test [11], 44.6%; in test [12], 1.13%. Besides, the inhibition came out at 1.21% in test [13]; 9.34% in [14]; 29.7% in test [15]; 6.89% in [16]; 26.3% in test [17]; 6.2% in test [18]. For the same compound, the inhibition is 28.5% in test [19] and 5.3% in test [20].

With `COc1cccc(-n2ncc3c(N/N=C/c4ccncc4)ncnc32)c1`, the inhibition stood at 45.6% in [1]; 43% in test [2]; 79.5% in test [3]; 44.4% in test [4]; 87.3% in test [5]; 25.4% in test [6]. In addition, the inhibition was found to be 82.4% in test [7]; 40.4% in test [8]; 84.7% in test [9]; 45% in [10]; 81.2% in test [11]; 2.72% in test [12]. Also, the inhibition was 5.75% in test [13]; 11.5% in test [14]; 16.5% in [15]; 9.73% in test [16]; 50.3% in [17]; 7.23% in [18]. Also, the inhibition in [19] stood at 31.1%; in test [20], 18.4%.

In the case of `CCn1c(-c2nonc2N)nc2c(C#CC(C)(C)O)nc(O[C@@H](CN)c3ccccc3)cc21`, the inhibition came out at 1.93% in test [1]; 32% in test [2]; 70.5% in test [3]; 49.8% in test [4]; 89.5% in test [5]; 34.5% in [6]. Besides, the inhibition in test [7] is 86.8%; in test [8], 29.6%; in test [9], 79.3%; in [10], 50.3%; in test [11], 79.5%; in test [12] it was -0.39%. Moreover, the inhibition in test [13] was 0.63%; in test [14], 27%; in [15], 80.1%; in test [16] it was 41.7%; in [17] it was 90%; in test [18], 9.12%. Further, the inhibition in test [19] amounted to 47.7%; in test [20], 41.8%.

As to `CCn1c(-c2nonc2N)nc2c(C#CC(C)(C)O)ncc(OC[C@@H]3CCCN3)c21`, the inhibition in test [1] was -3.74%; in [2], 5.65%; in test [3], 24.4%; in test [4], 7.78%; in test [5], 44.4%; in [6] it was 4.92%. Besides, the inhibition in [7] is 26.6%; in [8], 2.28%; in test [9] it was 22.3%; in test [10], 8.36%; in test [11], 47.2%; in test [12], -0.88%. The inhibition in [13] stood at 0.68%; in [14], 1.89%; in [15] it was 23%; in test [16], 3.87%; in test [17] it was 25.2%; in [18] it was 0.45%. In addition, the inhibition in test [19] amounted to 2.53%; in test [20], 3%.

As to `Fc1ccc(-c2ncn(C3CCNCC3)c2-c2ccnc(Oc3ccccc3)n2)cc1`, the inhibition in test [1] is -0.77%; in test [2], 5.35%; in [3], 9.51%; in test [4], 2.07%; in test [5] it was 4%; in test [6], 1.52%. Also, the inhibition came out at 5.42% in test [7]; 2.95% in test [8]; 5.32% in test [9]; 3.81% in test [10]; 5.68% in test [11]; 1.48% in test [12]. Besides, the inhibition worked out at 1.29% in test [13]; 4.92% in [14]; 6.66% in test [15]; 3.19% in test [16]; 7.03% in test [17]; 1.33% in test [18]. Further, the inhibition in test [19] was determined as 5.85%; in test [20] it was 1.85%.
